Data published in PubChem BioAssay AID1851 (National Center for Advancing Translational Sciences (NCATS), 2009).
Out of some 16,000 compounds screened, about 5,700 (36%) were called active. About 24% were inconclusive and are not listed. This is one part of the list. Unmarked numbers belong to inactive results. The call rests on the fitted dose curve; in most records, active means well fitted curve in the direction sought with a large enough effect; inconclusive means small, poorly fitted or top-dose-only effect, or effect the other way; inactive means no such curve, though single readings can be large or run the other way.

These compounds were tested against Cytochrome P450 1A2 (Homo sapiens) (UniProt P05177) (assay: Cytochrome panel assay with activity outcomes). Conditions: recombinant CYP, pro-luciferin dealkylation, luminescence, p450-cyp1a2; series mostly up to 57.1 µM.
On the % scale 0 is the no-effect control and ±100 the full control effect.

Chain of Cytochrome P450 1A2 (Homo sapiens) (P05177 whole entry, looked up): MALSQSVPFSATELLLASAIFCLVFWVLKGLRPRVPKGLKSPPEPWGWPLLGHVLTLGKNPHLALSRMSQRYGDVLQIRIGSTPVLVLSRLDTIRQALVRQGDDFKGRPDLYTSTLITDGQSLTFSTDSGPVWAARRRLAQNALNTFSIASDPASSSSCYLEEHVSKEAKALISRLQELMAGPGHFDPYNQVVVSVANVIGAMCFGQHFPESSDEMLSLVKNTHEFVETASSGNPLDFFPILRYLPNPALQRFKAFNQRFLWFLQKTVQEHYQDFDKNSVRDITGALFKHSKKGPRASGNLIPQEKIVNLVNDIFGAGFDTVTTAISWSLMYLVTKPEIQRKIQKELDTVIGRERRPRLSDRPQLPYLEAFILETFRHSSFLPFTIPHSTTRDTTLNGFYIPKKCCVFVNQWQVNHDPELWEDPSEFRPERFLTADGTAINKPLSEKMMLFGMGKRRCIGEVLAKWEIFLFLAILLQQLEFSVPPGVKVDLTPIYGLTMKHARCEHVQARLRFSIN

SMILES | AC50 | activity, negative = inhibition
Cc1ccc(-c2cc(C(=O)NCc3ccco3)c3ccccc3n2)s1 | 6.31 µM (active) | –
CCN1CCN(C(=S)c2ccc(Br)cc2)CC1 | 15.8 µM (active) | –
O=S(=O)(c1ccccc1)N1CCC2(CC1)CN(C(c1ccccc1)c1ccccc1)C2 | inactive | –
COc1ccc(CNc2ncncc2-c2cccc(NS(C)(=O)=O)c2)c(OC)c1 | 15.8 µM (active) | –
O=C(CSCc1c(Cl)cccc1Cl)NCc1cccnc1 | 5.01 µM (active) | –
COc1ccc(-c2nc3cnc(Nc4cccc(OC)c4)nc3n(CCC#N)c2=O)cc1 | 6.31 µM (active) | –
C#CCCCO/N=C1/C[C@@H](O)[C@@H](O)[C@@H]2[C@@H]3C(=O)N(C4CCCCC4)C(=O)[C@H]3CC[C@@H]12 | – | 1.04% [at 11.4 µM]
Nc1nc(SCCc2ccccc2)c2[nH]cnc2n1 | 3.16 µM (active) | –
OC(COCC1COc2ccccc2O1)CN1CCc2ccccc2C1 (stereo not given) | 5.01 µM (active) | –
Cn1c(=O)[nH]c(=O)c2c1nc(CN(Cc1ccccc1)Cc1ccccc1)n2CCN1CCOCC1 | inactive | –
CNc1nc(-c2cccnc2)nc2ccccc12 | 0.1 µM (active) | –
C[C@](O)(c1ccccc1)c1nccc2ccccc12 | – | -17.4% [at 11.4 µM]
c1cncc(-c2cc(NCc3cccs3)ncn2)c1 | 1 µM (active) | –
COc1cccc(C(=O)N2N=C(c3cccc(OC)c3)CC2(O)C(F)(F)F)c1 (stereo not given) | 14.1 µM (active) | –
C/C=C\C1=C(CO)C(=O)C2O[C@]2(CC=C(C)C)C1=O (stereo not given in full) | – | -6.49% [at 11.4 µM]
CC(C)(CO)[C@H](O)C(=O)NCCCO | – | -1.12% [at 25.6 µM]
CC(=O)N1CCC2(CC1)CCN(C(c1ccccc1)c1ccccc1)CC2 | inactive | –
C[C@@]12CCC(=O)C=C1CC[C@H]1[C@@H]2[C@@H](O)C[C@]2(C)[C@@H]1CC[C@@]2(O)C(=O)COC(=O)C1CCCC1 | – | -13.3% [at 11.4 µM]
COc1cccc(C2NC(c3cccc(OC)c3O)C(C)C(=O)C2C)c1O (stereo not given) | inactive | –
Cc1cc(C)n(-c2ccc(C(=O)Nc3cc(C(F)(F)F)ccc3N3CCOCC3)cc2)n1 | inactive | –
CN(C)c1ncc2nc(-c3cc(F)cc(F)c3)c(=O)n(Cc3ccc(F)cc3)c2n1 | inactive | –
COC(=O)C/C=C\[C@H](C)[C@H](CO)NS(=O)(=O)c1ccc(C)cc1 | – | -2.78% [at 11.4 µM]
CCOC(=O)Cc1csc(NC(=O)CCCCCN2C(=O)c3ccccc3C2=O)n1 | 1.78 µM (active) | –

SMILES | AC50 | activity, negative = inhibition
Fc1ccc(Cn2c(SCc3ccc(F)c(C(F)(F)F)c3)nnc2C(F)(F)F)cc1 | inactive | –
O=C(c1ccncc1)N1CCC2(CCCN(C(c3ccccc3)c3ccccc3)C2)CC1 | 0.2 µM (active) | –
CO[C@@H]1COC(=O)CC=C[C@@H](C)[C@@H]2C=C[C@@H](O)[C@@H](COC(=O)C/C=C\[C@H]1C)O2 | – | -5.43% [at 11.4 µM]
COc1ccc2c(c1)C(=O)N(CCc1ccc(S(=O)(=O)NC(=O)NC3CCCCC3)cc1)C(=O)C2(C)C | inactive | –
COc1ccc(-n2c(=O)c(-c3cccs3)nc3cnc(N4CCNCC4)nc32)cc1 | 5.01 µM (active) | –
CNC(=O)/C=C1\NC(C)(C)Cc2c1ccc1ccccc21 | 6.31 µM (active) | –
CCCCN1CCC(n2c(=O)[nH]c3ccccc32)CC1 | inactive | –
Cc1c(Cl)cccc1NC(=O)CCC(=O)NNC(=O)c1ccco1 | inactive | –
O=C(Nc1ccc2c(c1)nc1n2CCN(C2CCCCC2)C1)NC1CCCCC1 | inactive | –
Cc1ccc(OCC(O)CNC(=O)c2ccccc2C(=O)O)cc1 (stereo not given) | 14.1 µM (active) | –
Cc1c(C)n(C(=O)CN2CCC(C)CC2)c2ccccc12 | 4.47 µM (active) | –
Cc1nonc1NC(=O)OCCN1CCOC1=O | inactive | –
Cc1ccccc1C(=O)N1CCN(c2ccc([N+](=O)[O-])c(NCc3ccco3)c2)CC1 | inactive | –
Cc1ccc(C(C2C(=O)CC(C)(C)CC2=O)C2C(=O)CC(C)(C)CC2=O)s1 | inactive | –
Cc1cc(NC(=O)CN2C(=O)NC(C)(c3ccc(OC(F)F)cc3)C2=O)no1 (stereo not given) | inactive | –
Cc1[nH]c2c(C)ccc(C)c2c1CC(=O)O | 3.16 µM (active) | –
c1ccc(CCc2cccnc2)nc1 | 0.398 µM (active) | –
Cc1nc2cnc(N(C)C)nc2n(CCc2ccccc2)c1=O | 1.26 µM (active) | –
CC(=O)OC[C@@H]1O[C@H](CCO/N=C(\C)CCN2CCc3nc(-c4ccccc4)c(-c4ccccc4)cc3C2)C=C[C@@H]1OC(C)=O | – | 1.24% [at 11.4 µM]
O=C(O)[C@@H](c1ccccc1)[C@@H](C(=O)O)c1ccccc1 | – | -12% [at 2.29 µM]
CCc1nnc(NS(=O)(=O)c2ccc(N=Cc3c(C)[nH]n(-c4ccc(C)cc4)c3=O)cc2)s1 | inactive | –
CC1(C)O[C@H]2[C@@H](c3[nH]nc4c(=O)[nH]c(=O)[nH]c34)OC[C@H]2O1 | – | -11.5% [at 11.4 µM]
